Assay results published in PubChem BioAssay.
Active and inactive are the calls of the source. Unless noted, no rule for the calls is given here.

Key:
[1] = resazurin metabolic signal in HepG2 cells – cell-based, resazurin fluorescence, 24 h, PK04 Diversity Set, profiling panel (AID 1172); conditions: HepG2 viability, higher = more signal; also: test concentration not given here
[2] = budding yeast growth changes without added modifier – OD600, strain BY4716, 24 h, basal condition, primary screen (AID 1173); conditions: S. cerevisiae BY4716 growth, OD600, 24 h; higher = more signal, called active from +8 up or from −8 down
[3] = viability profiling in MM1S myeloma cells – cell-based, resazurin fluorescence, basal, 24 h, PK04 Diversity Set, profiling panel (AID 1174); conditions: higher = more signal, called active from +8 up or from −8 down;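 also: MM1S multiple myeloma cell line; test concentration not given here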
[4] = molecular target: Dihydroorotate dehydrogenase (quinone), mitochondrial (Plasmodium falciparum (isolate 3D7)) (UniProt Q08210); assay: inhibition of P. falciparum DHODH – biochemical, C-terminal His tag, absorbance 600 nm, primary screen (AID 1175); conditions: PfDHODH enzyme, DCIP absorbance 600 nm; higher = more signal, called active from +8 up or from −8 down;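 also: recombinant parasite enzyme with a five histidine tag at its C terminus; test concentration not given here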
Sequence of Dihydroorotate dehydrogenase (quinone), mitochondrial (Plasmodium falciparum (isolate 3D7)) (Q08210 whole entry, looked up): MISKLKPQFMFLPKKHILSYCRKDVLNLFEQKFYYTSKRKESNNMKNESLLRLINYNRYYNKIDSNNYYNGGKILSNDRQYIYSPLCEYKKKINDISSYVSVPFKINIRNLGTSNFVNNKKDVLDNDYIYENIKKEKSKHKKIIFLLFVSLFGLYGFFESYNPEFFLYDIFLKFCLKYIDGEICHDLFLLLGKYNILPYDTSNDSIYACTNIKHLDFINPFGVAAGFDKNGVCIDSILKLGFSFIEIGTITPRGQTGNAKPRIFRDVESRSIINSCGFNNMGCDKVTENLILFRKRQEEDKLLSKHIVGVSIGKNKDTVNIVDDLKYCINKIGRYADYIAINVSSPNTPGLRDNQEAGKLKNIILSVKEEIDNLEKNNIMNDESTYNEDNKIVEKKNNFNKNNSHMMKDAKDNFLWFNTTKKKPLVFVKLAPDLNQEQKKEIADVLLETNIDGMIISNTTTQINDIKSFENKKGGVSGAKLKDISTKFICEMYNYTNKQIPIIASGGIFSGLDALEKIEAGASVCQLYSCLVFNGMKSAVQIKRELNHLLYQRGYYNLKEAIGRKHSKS

[5] = inhibition of PAO1 biofilm formation – strain PAO1, LB-PBS medium, absorbance 600 nm, primary screen (AID 1176); also: test concentration not given here; conditions: P. aeruginosa PAO1 growth/biofilm, A600, 12 h; higher = more signal
[6] = growth modulation of vineyard yeast isolate – strain RM11-1a, OD600, basal, 24 h, primary screen (AID 1177);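 also: cultures grown under basal conditions with no added stressor; test concentration not given here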; conditions: S. cerevisiae RM11-1a growth, OD600, 24 h; higher = more signal, called active from +8 up or from −8 down
[7] = growth of efflux-deficient E. coli DRC39 – strain DRC39, OD650, 24 h, E. coli filamentation inducers, primary screen (AID 1178);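 also: growth measured as culture turbidity by optical density at 650 nm; test concentration not given here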; conditions: E. coli DRC39 acrAB, higher = more signal, called active from +8 up or from −8 down
[8] = growth of efflux-deficient E. coli DRC39 – strain DRC39, OD650, 48 h, E. coli filamentation inducers, primary screen (AID 1179);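 also: screen aims at cell division blockers that make cells filament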; conditions: E. coli DRC39 delta-acrAB growth, higher = more signal, called active from +8 up or from −8 down
[9] = viability profiling in RPMI8226 myeloma cells – cell-based, resazurin fluorescence, basal, 24 h, PK04 Diversity Set, profiling panel (AID 1180); conditions: higher = more signal;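 also: RPMI8826 multiple myeloma cell line at 5000 cells per well; test concentration not given here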
[10] = molecular target: E3 ubiquitin-protein ligase XIAP (Homo sapiens) (UniProt P98170); assay: small molecules binding XIAP protein – biophysical, small-molecule microarray, fluorescence 635 nm, primary screen (AID 1181); conditions: higher = more signal;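 also: score merges 667 nm emission and signal to noise over triplicate slides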
Sequence of E3 ubiquitin-protein ligase XIAP (Homo sapiens) (P98170 whole entry, looked up): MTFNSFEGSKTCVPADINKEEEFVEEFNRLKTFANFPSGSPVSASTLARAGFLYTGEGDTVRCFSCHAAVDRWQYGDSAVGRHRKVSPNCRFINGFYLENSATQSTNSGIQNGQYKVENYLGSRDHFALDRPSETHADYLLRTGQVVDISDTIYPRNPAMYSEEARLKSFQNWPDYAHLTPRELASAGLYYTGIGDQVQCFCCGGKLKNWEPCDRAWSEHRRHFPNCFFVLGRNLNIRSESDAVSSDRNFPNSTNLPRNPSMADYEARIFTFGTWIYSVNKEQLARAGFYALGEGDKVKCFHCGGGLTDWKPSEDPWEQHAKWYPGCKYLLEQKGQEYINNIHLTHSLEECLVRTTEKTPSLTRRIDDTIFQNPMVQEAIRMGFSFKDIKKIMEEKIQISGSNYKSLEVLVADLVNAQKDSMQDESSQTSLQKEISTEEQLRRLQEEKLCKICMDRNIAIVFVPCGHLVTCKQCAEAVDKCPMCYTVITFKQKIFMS

Row | Compound | z-score [1] | z-score [2] | z-score [3] | composite z-score [4] | z-score [5] | z-score [6] | z-score [7] | z-score [8] | z-score [9] | composite z-score [10]
1 | COc1cc2c(cc1O)C(c1cccs1)N(Cc1sc3ccccc3c1Cl)CC2 (stereo not given) | -1.05 | -1.41 (inactive) | -0.519 (inactive) | -1.72 (inactive) | -0.131 (inactive) | -0.0369 (inactive) | -0.0316 (inactive) | -0.89 (inactive) | -0.94 | 0.134
2 | NC(=O)[C@H]1[C@@H]2C(=O)O[C@@H](c3ccccc3)[C@@H](c3ccccc3)N2[C@@H](c2ccc(O)cc2)[C@]12C(=O)Nc1ccccc12 | -0.367 | -0.376 (inactive) | 0.0279 (inactive) | 0.0023 (inactive) | 0.0332 (inactive) | 0.575 (inactive) | -0.145 (inactive) | 0.0129 (inactive) | 0.417 | -0.0559
3 | C=C[C@@H](C)[C@H](O)c1ccc(OCCO)cc1 | 0.0075 | -0.731 (inactive) | 0.088 (inactive) | -0.445 (inactive) | 0.0852 (inactive) | 0.164 (inactive) | 1.02 (inactive) | 0.856 (inactive) | -0.127 | -0.184
4 | CCCNC(=O)[C@@]1(Sc2ccc(C)cc2)CC(=O)N(C(C)C)[C@@H]1c1ccc(CO)cc1I | -0.202 | -1.18 (inactive) | -2.5 (inactive) | -0.5 (inactive) | 0.0714 (inactive) | 0.29 (inactive) | 0.337 (inactive) | -0.202 (inactive) | -2.53 | -0.039
5 | COC(=O)[C@@]1(Cc2ccccc2CN=[N+]=[N-])N=C(c2ccc(OCCCO)cc2)O[C@H]1c1ccccc1 | -2.6 | 0.797 (inactive) | -5.44 (inactive) | 1.09 (inactive) | 1.83 (inactive) | 2.81 (inactive) | 0.759 (inactive) | -0.783 (inactive) | -6.08 | 0.162
6 | CC1(C)C(=O)C(c2ccccc2)=C2CN3C(=O)N(CCc4ccccc4)C(=O)C3(Cc3ccc(F)cc3)C=C21 (stereo not given) | -1.03 | 0.664 (inactive) | -2.18 (inactive) | -0.533 (inactive) | 0.563 (inactive) | 1.11 (inactive) | -0.687 (inactive) | -1.01 (inactive) | -0.968 | -0.198
7 | CCOC(=O)C1=CC[C@@H](c2ccccc2)N(S(=O)(=O)c2ccc(C)cc2)[C@H]1C=Cc1ccccc1 | 1.25 | 1.58 (inactive) | -0.0664 (inactive) | -0.382 (inactive) | 0.987 (inactive) | 0.65 (inactive) | -0.923 (inactive) | -0.706 (inactive) | -1.42 | -0.103
8 | CCOC(=O)C=Cc1ccccc1O | -0.193 | -9.29 (active) | -0.056 (inactive) | -0.576 (inactive) | 0.0236 (inactive) | -8.46 (active) | -0.0367 (inactive) | -0.276 (inactive) | -0.234 | 0.125
9 | C=C(COC)/C(=C/C[C@@H](OC(C)=O)c1ccc(CO)o1)c1cc(C(=O)OC)ccc1OC | -0.0453 | 0.196 (inactive) | -0.216 (inactive) | -0.0894 (inactive) | 0.637 (inactive) | 0.317 (inactive) | 0.65 (inactive) | 0.638 (inactive) | 0.205 | -0.173
10 | CC(C)[Si]1(C(C)C)OCc2cc(-c3ccc(-c4ccc(Cl)c(Cl)c4)o3)nc(CCc3ccccc3)c21 | 0.822 | -3.49 (inactive) | -1.64 (inactive) | 0.393 (inactive) | 0.149 (inactive) | -0.302 (inactive) | 1.46 (inactive) | 0.643 (inactive) | -0.0096 | -0.185
11 | COC(=O)[C@@]1(Cc2ccc(OC)cc2)[C@H]2c3cc(C(=O)N4CCCC4)n(Cc4ccc(OC(F)(F)F)cc4)c3C[C@H]2CN1C(=O)c1ccccc1 | -0.0938 | 1.82 (inactive) | -1.43 (inactive) | -0.731 (inactive) | 0.343 (inactive) | 0.755 (inactive) | -0.0079 (inactive) | 0.513 (inactive) | -2.54 | 0.0479
12 | CCOC(=O)C1=CCC(c2ccccc2)N(S(=O)(=O)c2ccc([N+](=O)[O-])cc2)C1 (stereo not given) | 0.21 | 1.36 (inactive) | -1.12 (inactive) | 0.243 (inactive) | -0.0196 (inactive) | 0.993 (inactive) | -0.495 (inactive) | 0.0062 (inactive) | -0.927 | -0.113
13 | C=CCNC(=O)[C@H]1[C@@H]2C(=O)O[C@@H](c3ccccc3)[C@@H](c3ccccc3)N2[C@@H](c2ccc(OCCO)cc2)[C@]12C(=O)N(C(=O)OCCOC)c1ccc(C#Cc3ccc(OC)cc3)cc12 | -1.14 | 0.583 (inactive) | 0.476 (inactive) | -2.05 (inactive) | 2.11 (inactive) | 2.22 (inactive) | 1.07 (inactive) | 0.941 (inactive) | 0.637 | -0.0344
14 | O=C1O[C@H](c2ccccc2)[C@H](c2ccccc2)N2[C@H]1[C@@H](C(=O)O)[C@]1(C(=O)Nc3ccc(C#CC4(O)CCCCCC4)cc31)[C@H]2c1ccc(O)cc1 | 0.934 | -1.83 (inactive) | 1.36 (inactive) | -3.2 (inactive) | 0.734 (inactive) | -0.692 (inactive) | 0.451 (inactive) | -0.679 (inactive) | -0.0544 | -0.248
15 | O=C(O)[C@@H]1C[C@@H]2C(=O)N3CCC[C@H]3C(=O)N2[C@@H]1c1cccc(OCCO)c1 | -0.188 | -1.28 (inactive) | -0.447 (inactive) | -0.899 (inactive) | 0.547 (inactive) | 0.0761 (inactive) | -0.185 (inactive) | -0.685 (inactive) | -0.0605 | 0.338
16 | COCC(=C=CC[C@H](O)c1cccc(OCCO)c1)C[C@H](O)COCc1ccccc1 | -0.136 | -1.76 (inactive) | -0.0529 (inactive) | -1.65 (inactive) | 0.838 (inactive) | -0.496 (inactive) | -0.0164 (inactive) | 0.0211 (inactive) | 0.0473 | 0.0736
17 | O=C1OCCC=C[C@H]2OC34C=CCN(c5ccc(Cl)cc5)C(=O)[C@H]3N(CCCCCCO)C(=O)[C@@H]4C12 (stereo not given in full) | 0.546 | -0.247 (inactive) | 1.35 (inactive) | -0.477 (inactive) | -0.786 (inactive) | 0.311 (inactive) | 1.38 (inactive) | 1.74 (inactive) | 1.23 | -0.474
18 | C=CCC(OC(C)=O)[C@@H]1[C@@H](N(Cc2ccc(-c3ccccc3)cc2)C(=O)Cc2ccc(F)cc2)c2cc(OCCCO)ccc2N1C(=O)Cc1ccc2ccccc2c1 (stereo not given in full) | 0.487 | -0.0838 (inactive) | 0.821 (inactive) | 0.252 (inactive) | 0.113 (inactive) | -0.177 (inactive) | 0.531 (inactive) | 0.575 (inactive) | 0.486 | -0.455
19 | O=C(N1CCOCC1)[C@@]1(CCS(=O)(=O)c2ccccc2)N=C(c2ccc(OCCCO)cc2)O[C@H]1c1ccccc1 | -0.285 | 1.24 (inactive) | -0.986 (inactive) | 0.225 (inactive) | 1.02 (inactive) | 0.0235 (inactive) | 0.0835 (inactive) | 0.0231 (inactive) | -1.09 | 0.3
20 | CO[C@H]1O[C@H](CO)[C@@H](OC(=O)Nc2cccc(F)c2)[C@H](OC(=O)Nc2ccccc2-c2ccccc2)[C@H]1OC(=O)Nc1ccccc1-c1ccccc1 | -4.61 | 0.748 (inactive) | -5.86 (inactive) | 0.791 (inactive) | 1.16 (inactive) | 1.03 (inactive) | -0.852 (inactive) | -0.516 (inactive) | -4.87 | -0.0925
21 | [N-]=[N+]=Nc1ccccc1C[C@]1(C(=O)NCc2ccccc2)COC(c2ccc(OCCCO)cc2)=N1 | -0.85 | 0.858 (inactive) | -5.51 (inactive) | 0.363 (inactive) | -0.0837 (inactive) | 2.15 (inactive) | 0.728 (inactive) | 0.161 (inactive) | -4.83 | 0.212
22 | CN(C)CCCCCCNC(=O)[C@@H]1C[C@@H]2C(=O)N[C@@H](CCCCN)C(=O)N2[C@@H]1c1ccc(O)cc1 | -0.0356 | -1.56 (inactive) | 1.79 (inactive) | -0.0587 (inactive) | 1.63 (inactive) | -0.63 (inactive) | 0.739 (inactive) | -1.59 (inactive) | 0.659 | 3.51
23 | C#C[C@@H](CC)O[Si](C#CCCCC#N)(C(C)C)C(C)C | -0.276 | -17.4 (active) | -0.651 (inactive) | -1.06 (inactive) | 0.113 (inactive) | -2.5 (inactive) | 0.0725 (inactive) | 0.173 (inactive) | -0.221 | -0.142
24 | C=C(/C(=C/C[C@@H](OC(=O)c1ccncc1)c1cccc(OCCO)c1)c1cnc2ccccc2c1)C(C)C | -0.118 | -1.48 (inactive) | -0.59 (inactive) | -5.68 (inactive) | 1.86 (inactive) | 0.152 (inactive) | -0.192 (inactive) | -0.284 (inactive) | 0.0866 | 0.227
25 | COCCCNC(=O)[C@@]1(Sc2ccc(C)cc2)CC(=O)N(Cc2ccccc2Cl)[C@@H]1c1ccc(CO)cc1I | 0.0727 | -3.06 (inactive) | -3.21 (inactive) | -2.66 (inactive) | 0.242 (inactive) | -1.07 (inactive) | 0.0085 (inactive) | -0.0682 (inactive) | -2.38 | -0.138
26 | COCCOC(=O)N1C(=O)[C@@]2(c3cc(C#CCNC(N)=O)ccc31)[C@H](c1ccc(OCCO)cc1)N1[C@H](c3ccccc3)[C@H](c3ccccc3)OC(=O)[C@H]1[C@@H]2C(=O)NC[C@H](O)c1ccccc1 | 0.637 | 1.82 (inactive) | 0.0592 (inactive) | -1.88 (inactive) | 2.18 (inactive) | 1.54 (inactive) | 0.48 (inactive) | -0.532 (inactive) | -0.45 | -0.153
